Data on 2 molecules can be found in PubChem BioAssay.

Several values for one entry are separate records, joined by “and”; a condition that tells them apart may be missing. Equal entries are not always repeated. Inconclusive results are not listed. For some of these results: Results with a measured potency or affinity are listed apart. Activity calls are given as the source filed them. Unless noted, how the calls were made is not given here.

Assay [1] concerns the target 6-phosphogluconate dehydrogenase, decarboxylating (Homo sapiens) (UniProt P52209). The assay can be described thus: inhibition of human phosphogluconate dehydrogenase – biochemical, recombinant enzyme, NADPH absorbance, primary screen (AID 1159550;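 active means at least 20% inhibition of 6-phosphogluconate dehydrogenase activity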). Conditions: recombinant 6PGD, NADPH absorbance 341 nm; at 10 µM; stronger effect = higher value.
The nature of assay [2]: EMT-state selective cytotoxicity in co-culture – imaging, PC-3E GFP, TEM4-18 mCherry, primary screen (AID 1345086;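 active means compounds killing one labelled cell type while sparing the other, by normalised counts and ratio limits, not self-fluorescent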;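 on all read-outs here: cells exposed to compound for 72 h before imaging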;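 on red/green cell ratio (normalised): normalised mesenchymal count divided by normalised epithelial count so high means epithelial killing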). The conditions noted are these: PC-3E GFP / TEM4-18 mCherry co-culture, imaging cell counts, at 1 µM; for red/green cell ratio (normalised): actives lie on both sides.
Assay [3] concerns the target ATP-dependent translocase ABCB1 (Homo sapiens) (UniProt P08183). Description: P-glycoprotein substrate transport blockade – cell-based (AID 377; in the data active means fluorescence slope change above about 50%). Conditions: MDR1-expressing cells, fluorescent substrate accumulation slope; stronger effect = higher value; concentration not given here.
The nature of assay [4]: blockers of polyQ-driven CASP3 activation – cell-based (AID 1583). Conditions: polyglutamine-induced caspase-3 activation, cell assay; stronger effect = higher value;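 tested at 10 µM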.
A short description of assay [5]: yeast 75Q aggregation reduction – 75Q-TubU reporter (AID 1593). The conditions noted are these: Yeast 75Q polyglutamine aggregation reporter.
Assay [6] is described as follows: restoration of touch response, mutant HTT neurons – whole organism, C. elegans mechanosensory neurons, N-terminal huntingtin (AID 1599). The conditions noted are these: C. elegans polyQ-huntingtin mechanosensory neurons, stronger effect = higher value.
Assay [7] in a line: blockers of cytochrome c efflux from mitochondria – biochemical, purified mitochondria (AID 1603).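 Further: mouse liver mitochondria challenged with calcium chloride; signal normalized to the plate average as 100%.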 Conditions: stronger effect = lower value.
The nature of assay [8]: polyglutamine aggregate formation blockers (AID 1604). Conditions: polyglutamine-induced protein aggregation inhibition assay; stronger effect = higher value; tested at 2.5 µM.
Assay [9] can be described thus: glutamate transport activators, MN-1 cells, MN-1 cell line (AID 1612).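 Further: tested at 1 µM final; 0% = mean of DMSO vehicle wells on each plate; positive means more glutamate uptake than control and negative means less.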 The conditions noted are these: MN-1 motor neuron cells, stronger effect = higher value.
The nature of assay [10]: GFP-Q80 aggregate reduction, neuronal-like cells, cell-based, NGF-treated PC12, GFPQ80 (AID 1614).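 Further: lower means fewer inclusions and 0 means no inclusions at all.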 The conditions noted are these: PC12 NGF-treated GFP-polyQ80 inclusion reduction.
Assay [11] is described as follows: 75Q-TubH aggregate inhibition, S. cerevisiae, yeast (AID 1616). Conditions: S. cerevisiae 75Q-TubH polyglutamine aggregation suppression; stronger effect = higher value.
Assay [12] is described as follows: antimalarial activity against Dd2 strain (AID 2302;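 active means growth inhibition above 50% at the single 2 µM test dose, taken to imply half-maximal potency below 2 µM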;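 further: 0% = DMSO untreated growth and 100% = chloroquine plus artemisinin killed control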). The conditions noted are these: P. falciparum Dd2 in RBCs, LDH growth readout, 72 h; at 2 µM; stronger effect = higher value.
Assay [13] can be described thus: human hepatoma cell viability loss – ATP luminescence, cytotoxicity control for P. falciparum antimalarial project, primary screen (AID 2303;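 active means inhibition above 50%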;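 further: 0% = DMSO wells and 100% = digitonin-killed cells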). The conditions noted are these: HepG2 viability, 24-48 h, at 10 µM, stronger effect = higher value.
Assay [14] deals with L-lactate dehydrogenase (Plasmodium falciparum (isolate CDC / Honduras)) (UniProt Q27743). The assay can be described thus: PfLDH activity inhibition – cell lysate, 3D7 strain, counter-screen for P. falciparum growth inhibition project (AID 2304).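 Further: 0% = vehicle and 100% = reference inhibitor.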 Conditions: P. falciparum 3D7 crude extract, LDH APAD/NBT absorbance; at 2 µM; stronger effect = higher value.
Assay [15] is described as follows: inhibition of 3D7 malaria parasite growth – strain 3D7 (AID 2306).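 Further: 0% = DMSO wells and 100% = chloroquine plus artemisinin control wells.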 Conditions: P. falciparum 3D7 erythrocytic growth, LDH absorbance, 72 h; at 2 µM; stronger effect = higher value.
A short description of assay [16]: P. berghei load reduction in hepatocytes – cell-based, HepG2, luciferase luminescence, HepG2 viability, primary screen (AID 624349; in the data active means parasite load remaining mostly below about 12%, no sharp cut-off; inactive means mostly above about 10%;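 further: 100% = mean of DMSO negative control wells on the same plate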). The conditions noted are these: P. berghei liver stage in HepG2, luciferase luminescence, concentration not given here; parasite load remaining: stronger effect = lower value; viability: measured here: HepG2 viability without parasites.
Assay [17] addresses Calcium-dependent protein kinase 1 (Plasmodium falciparum (isolate 3D7)) (UniProt P62344). The assay can be described thus: PfCDPK1 kinase inhibitors, biochemical, TCAMS library (AID 1159585; cut-off not given, nearly all actives have IC50 up to about 0.98 µM;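 further: inhibitors leave more ATP so luminescence rises with inhibition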). Conditions: recombinant PfCDPK1, Kinase-Glo ATP depletion luminescence. (In general: Kinase-Glo reads ATP consumption through a luciferase reaction.)
Assay [18] deals with Plasmodium falciparum protein kinase 6 (PK6, PF3D7_1337100) (UniProt Q8IDW1). Description: PfPK6 kinase inhibitors, biochemical, TCAMS library (AID 1159586). The conditions noted are these: recombinant PfPK6, Kinase-Glo ATP depletion luminescence.
Assay [19] deals with Protein kinase 7 (PK7), Plasmodium falciparum 3D7 (PF3D7_0213400) (UniProt Q7YTF7). The assay can be described thus: inhibition of Plasmodium PK7 catalytic activity – biochemical, TCAMS antimalarial set, Kinase-Glo luminescence (AID 1159587). The conditions noted are these: recombinant PfPK7, Kinase-Glo ATP depletion luminescence.
Assay [20] has as its target Calcium-dependent protein kinase 4 (Plasmodium falciparum (isolate 3D7)) (UniProt Q8IBS5). Description: PfCDPK4 kinase inhibitors, biochemical, TCAMS library (AID 1159588; cut-off not given, nearly all actives have IC50 up to about 0.91 µM). Conditions: recombinant PfCDPK4, Kinase-Glo ATP depletion luminescence.
Assay [21] concerns Aerobactin synthetase IucA (Klebsiella pneumoniae hvKP1). Description: IucA enzyme inhibition, primary screen, biochemical, Spectrum library (AID 1346200).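 Further: 100% = wells without compound and 0% = wells lacking enzyme.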 The conditions noted are these: malachite green pyrophosphate, A620, at 8 µM, stronger effect = lower value.
Assay [22] in a line: viability loss with induced miR-34 in A549 – imaging, A549 dox-inducible miR-34, nuclei and caspase counts, primary screen (AID 1347080;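 active means compounds whose cell count with miR-34 switched on is under 0.7 times the count with it off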). Conditions: A549 miR-34 inducible, Hoechst nuclei count, 48 h.
The target in assay [23] is NAD(+) hydrolase SARM1 (Homo sapiens) (UniProt Q6SZW1). Description: blocking NAD cleavage by SARM1 SAM-TIR – cell lysate, NAD-Glo luminescence (AID 1508614;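 active means compound whose remaining NAD level is above about 45 nM, limit read from the data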). The conditions noted are these: SAM-TIR HEK293T lysate NADase, at 1 µM, stronger effect = higher value.
Assay [24] concerns the target Mitogen-activated protein kinase 7 (Homo sapiens) (UniProt Q13164). Description: Gal4-ERK5 driven luciferase induction – cell-based, HTS, primary screen (AID 1508626;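 active means luciferase signal above three times the same-plate solvent-only control wells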;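 further: luciferase driven by Gal4-ERK5 fusion binding five Gal4 sites before minimal TATA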). The conditions noted are these: HeLa Gal4-ERK5 transactivation, 18 h, at 5 µM, stronger effect = higher value.
Setting [25] is: measured here: epithelial PC-3E GFP cell survival.
Where [26] appears, read: measured here: mesenchymal TEM4-18 mCherry cell survival.

6-phosphogluconate dehydrogenase, decarboxylating (Homo sapiens), sequence (P52209 whole entry, looked up): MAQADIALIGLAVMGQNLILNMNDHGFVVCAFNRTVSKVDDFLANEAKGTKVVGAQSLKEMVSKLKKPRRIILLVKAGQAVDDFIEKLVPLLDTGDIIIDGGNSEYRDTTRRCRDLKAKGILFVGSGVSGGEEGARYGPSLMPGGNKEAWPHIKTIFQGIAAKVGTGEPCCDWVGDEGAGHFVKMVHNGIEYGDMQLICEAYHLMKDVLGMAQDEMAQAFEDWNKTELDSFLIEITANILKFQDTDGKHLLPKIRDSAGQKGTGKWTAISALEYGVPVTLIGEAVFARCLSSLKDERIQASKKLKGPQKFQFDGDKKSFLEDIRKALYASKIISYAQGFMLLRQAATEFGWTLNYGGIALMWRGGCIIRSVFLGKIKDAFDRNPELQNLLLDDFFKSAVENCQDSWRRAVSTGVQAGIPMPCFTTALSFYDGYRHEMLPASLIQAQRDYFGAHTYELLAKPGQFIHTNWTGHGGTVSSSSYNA
Mitogen-activated protein kinase 7 (Homo sapiens), sequence (Q13164 whole entry, looked up, the tested form may be a part): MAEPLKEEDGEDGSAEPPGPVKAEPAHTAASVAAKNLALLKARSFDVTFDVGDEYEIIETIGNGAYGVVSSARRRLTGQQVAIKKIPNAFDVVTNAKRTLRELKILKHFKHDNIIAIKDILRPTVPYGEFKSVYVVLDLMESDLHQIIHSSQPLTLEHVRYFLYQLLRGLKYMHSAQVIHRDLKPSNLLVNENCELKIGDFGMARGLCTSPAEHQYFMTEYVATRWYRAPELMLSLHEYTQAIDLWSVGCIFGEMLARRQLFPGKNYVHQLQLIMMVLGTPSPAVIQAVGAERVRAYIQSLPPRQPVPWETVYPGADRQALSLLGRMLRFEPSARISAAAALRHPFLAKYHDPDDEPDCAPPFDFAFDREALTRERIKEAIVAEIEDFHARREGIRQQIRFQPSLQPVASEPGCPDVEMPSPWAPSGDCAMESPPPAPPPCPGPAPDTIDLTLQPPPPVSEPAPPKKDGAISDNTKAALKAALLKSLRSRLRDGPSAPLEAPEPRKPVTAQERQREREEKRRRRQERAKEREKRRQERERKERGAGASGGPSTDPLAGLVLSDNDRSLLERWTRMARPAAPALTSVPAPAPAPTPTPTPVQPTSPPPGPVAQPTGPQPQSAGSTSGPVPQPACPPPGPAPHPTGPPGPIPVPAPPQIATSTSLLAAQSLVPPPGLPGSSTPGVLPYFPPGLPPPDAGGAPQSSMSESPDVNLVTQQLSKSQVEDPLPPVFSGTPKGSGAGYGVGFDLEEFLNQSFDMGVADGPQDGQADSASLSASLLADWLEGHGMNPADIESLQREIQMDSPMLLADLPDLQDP
ATP-dependent translocase ABCB1 (Homo sapiens), sequence (P08183 whole entry, looked up): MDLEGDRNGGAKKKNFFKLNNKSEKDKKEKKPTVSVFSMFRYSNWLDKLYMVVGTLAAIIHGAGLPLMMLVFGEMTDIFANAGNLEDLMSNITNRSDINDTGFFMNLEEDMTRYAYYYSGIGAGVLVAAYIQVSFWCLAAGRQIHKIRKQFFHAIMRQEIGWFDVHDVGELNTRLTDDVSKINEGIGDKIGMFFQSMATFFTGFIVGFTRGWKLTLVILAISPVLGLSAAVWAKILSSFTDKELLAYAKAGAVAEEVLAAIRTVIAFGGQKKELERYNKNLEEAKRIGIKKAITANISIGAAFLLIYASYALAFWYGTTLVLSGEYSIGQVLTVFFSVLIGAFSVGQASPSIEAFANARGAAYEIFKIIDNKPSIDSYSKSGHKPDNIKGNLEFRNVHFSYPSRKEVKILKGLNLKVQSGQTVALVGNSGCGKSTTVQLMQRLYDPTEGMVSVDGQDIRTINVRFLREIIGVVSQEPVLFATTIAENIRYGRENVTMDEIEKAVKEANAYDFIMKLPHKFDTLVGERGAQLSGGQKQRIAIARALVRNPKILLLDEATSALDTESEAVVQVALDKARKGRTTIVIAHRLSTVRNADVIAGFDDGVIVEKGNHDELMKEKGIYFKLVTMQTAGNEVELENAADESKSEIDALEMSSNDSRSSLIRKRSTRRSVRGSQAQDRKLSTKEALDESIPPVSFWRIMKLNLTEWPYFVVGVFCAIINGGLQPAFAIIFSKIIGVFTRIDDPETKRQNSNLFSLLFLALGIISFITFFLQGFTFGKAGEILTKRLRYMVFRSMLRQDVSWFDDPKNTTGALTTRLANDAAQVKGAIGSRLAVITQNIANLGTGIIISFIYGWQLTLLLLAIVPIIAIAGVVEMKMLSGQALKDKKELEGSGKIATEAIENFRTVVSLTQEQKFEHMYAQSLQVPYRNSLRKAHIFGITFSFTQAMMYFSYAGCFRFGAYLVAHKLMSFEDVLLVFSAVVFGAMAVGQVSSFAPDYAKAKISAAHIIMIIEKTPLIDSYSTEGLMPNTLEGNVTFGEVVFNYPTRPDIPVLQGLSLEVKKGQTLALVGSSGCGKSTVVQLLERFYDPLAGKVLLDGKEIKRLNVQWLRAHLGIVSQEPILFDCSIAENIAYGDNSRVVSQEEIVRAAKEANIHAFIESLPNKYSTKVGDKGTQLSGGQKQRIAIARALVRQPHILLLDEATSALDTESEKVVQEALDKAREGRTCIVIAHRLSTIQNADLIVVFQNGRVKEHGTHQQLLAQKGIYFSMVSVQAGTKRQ
Calcium-dependent protein kinase 4 (Plasmodium falciparum (isolate 3D7)), sequence (Q8IBS5 whole entry, looked up): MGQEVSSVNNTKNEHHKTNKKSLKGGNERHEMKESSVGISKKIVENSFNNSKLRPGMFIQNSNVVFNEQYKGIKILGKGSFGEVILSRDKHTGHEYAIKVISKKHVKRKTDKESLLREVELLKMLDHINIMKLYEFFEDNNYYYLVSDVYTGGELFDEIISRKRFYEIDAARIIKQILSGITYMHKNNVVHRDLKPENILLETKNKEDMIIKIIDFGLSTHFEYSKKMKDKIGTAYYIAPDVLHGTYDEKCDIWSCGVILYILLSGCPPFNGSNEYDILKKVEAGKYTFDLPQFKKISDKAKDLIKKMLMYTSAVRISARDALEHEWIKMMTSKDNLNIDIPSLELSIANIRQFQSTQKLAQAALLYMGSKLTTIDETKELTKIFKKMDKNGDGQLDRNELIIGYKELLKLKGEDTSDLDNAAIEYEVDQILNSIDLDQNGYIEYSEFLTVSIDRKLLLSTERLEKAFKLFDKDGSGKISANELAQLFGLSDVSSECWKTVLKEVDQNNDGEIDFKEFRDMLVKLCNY
Protein kinase 7 (PK7), Plasmodium falciparum 3D7 (PF3D7_0213400), sequence (Q7YTF7 1-343): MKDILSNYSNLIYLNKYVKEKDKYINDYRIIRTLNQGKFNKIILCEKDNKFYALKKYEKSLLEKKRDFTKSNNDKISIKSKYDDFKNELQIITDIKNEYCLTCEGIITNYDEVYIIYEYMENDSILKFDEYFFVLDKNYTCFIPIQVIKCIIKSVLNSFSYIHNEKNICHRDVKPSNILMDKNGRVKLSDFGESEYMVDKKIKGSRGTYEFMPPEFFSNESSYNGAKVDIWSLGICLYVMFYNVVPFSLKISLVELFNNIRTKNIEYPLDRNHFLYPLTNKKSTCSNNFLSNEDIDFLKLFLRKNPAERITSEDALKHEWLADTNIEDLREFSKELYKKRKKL
Calcium-dependent protein kinase 1 (Plasmodium falciparum (isolate 3D7)), sequence (P62344 whole entry, looked up): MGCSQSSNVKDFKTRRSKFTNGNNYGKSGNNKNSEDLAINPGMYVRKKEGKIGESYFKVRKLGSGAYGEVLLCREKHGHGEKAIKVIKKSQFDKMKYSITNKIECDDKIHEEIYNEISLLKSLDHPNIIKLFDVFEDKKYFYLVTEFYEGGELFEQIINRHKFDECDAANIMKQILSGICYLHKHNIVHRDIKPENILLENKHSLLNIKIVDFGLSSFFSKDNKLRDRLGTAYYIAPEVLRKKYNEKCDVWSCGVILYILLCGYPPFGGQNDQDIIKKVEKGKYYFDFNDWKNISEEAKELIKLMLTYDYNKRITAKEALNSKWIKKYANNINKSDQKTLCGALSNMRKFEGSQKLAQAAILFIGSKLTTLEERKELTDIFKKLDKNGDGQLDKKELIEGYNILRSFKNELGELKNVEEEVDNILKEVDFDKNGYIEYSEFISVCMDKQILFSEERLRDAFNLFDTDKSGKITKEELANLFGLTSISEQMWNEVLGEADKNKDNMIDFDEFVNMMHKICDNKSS
NAD(+) hydrolase SARM1 (Homo sapiens), sequence (Q6SZW1 whole entry, looked up, the tested form may be a part): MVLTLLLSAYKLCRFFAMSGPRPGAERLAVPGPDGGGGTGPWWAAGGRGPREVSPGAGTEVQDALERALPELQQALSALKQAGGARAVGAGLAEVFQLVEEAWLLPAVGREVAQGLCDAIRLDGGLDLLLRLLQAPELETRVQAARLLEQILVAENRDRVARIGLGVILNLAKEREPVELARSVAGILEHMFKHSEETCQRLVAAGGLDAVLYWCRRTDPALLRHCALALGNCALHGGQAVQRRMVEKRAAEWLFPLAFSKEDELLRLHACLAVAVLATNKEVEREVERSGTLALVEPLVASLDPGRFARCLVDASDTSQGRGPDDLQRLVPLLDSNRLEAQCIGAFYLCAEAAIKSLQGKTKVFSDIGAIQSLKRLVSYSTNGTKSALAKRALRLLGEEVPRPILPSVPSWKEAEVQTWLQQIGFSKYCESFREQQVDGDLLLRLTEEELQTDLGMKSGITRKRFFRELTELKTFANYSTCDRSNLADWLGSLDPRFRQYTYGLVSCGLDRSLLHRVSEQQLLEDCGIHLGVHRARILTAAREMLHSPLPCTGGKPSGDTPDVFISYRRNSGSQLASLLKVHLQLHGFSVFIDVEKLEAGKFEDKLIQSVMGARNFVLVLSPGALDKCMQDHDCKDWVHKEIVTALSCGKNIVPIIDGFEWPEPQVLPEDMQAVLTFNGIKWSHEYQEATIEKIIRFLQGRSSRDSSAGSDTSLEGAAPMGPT
L-lactate dehydrogenase (Plasmodium falciparum (isolate CDC / Honduras)), sequence (Q27743 whole entry, looked up): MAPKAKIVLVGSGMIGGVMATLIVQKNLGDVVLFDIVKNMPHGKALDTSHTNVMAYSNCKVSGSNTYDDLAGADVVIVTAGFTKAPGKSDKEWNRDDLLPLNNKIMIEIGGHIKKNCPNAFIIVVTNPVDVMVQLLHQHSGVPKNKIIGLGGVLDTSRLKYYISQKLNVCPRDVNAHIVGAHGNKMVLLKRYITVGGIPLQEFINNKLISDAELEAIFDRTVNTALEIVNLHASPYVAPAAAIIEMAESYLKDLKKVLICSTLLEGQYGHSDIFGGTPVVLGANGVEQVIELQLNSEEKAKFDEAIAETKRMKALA

Broadly, the inhibition is the change of the read-out against control, counted positive when it falls. For `CCCCCCCCCc1ccc(O)cc1`, the inhibition in assay [1] is 10.5% (inactive). Also, in assay [2], the red/green cell ratio (normalised) was 0.85 (inactive). Further, the normalised cell number was found to be 1.34 in [2] (setting [25]) and 1.14 in assay [2] (setting [26]).

Broadly, the viability is a read-out of living cells in per cent, often relative to untreated cells. For the molecule `C=C[C@H]1CN2CC[C@H]1C[C@H]2[C@H](O)c1ccnc2ccccc12`, the fluorescence slope change in [3] is 71.3% (active). Moreover, the inhibition in assay [4] was 21%; in assay [13], 9% (inactive); in [14], 2% (inactive); in assay [1], 5.53% (inactive). The molecule further returned a score in assay [5] of 1.18. In assay [6], this molecule came in with a rescue above control of 0.34. For the same molecule, the cytochrome c release ratio in assay [7] amounted to 0.75. In addition, the inhibition of aggregation in [8] turned out to be 48.7%. For the same molecule, the glutamate uptake change in assay [9] was -2.27%. In assay [10], this molecule showed an inclusion score of 2. Further, in assay [11], the aggregation suppression score is 1.28. The growth inhibition was 3% (inactive) in assay [12] and 100% (active) in [15]. Moreover, the parasite load remaining in [16] is 56.2% (inactive) and 85.6% (inactive) and 31.1% (inactive). The viability in [16] was 103% and 68.9% and 98.9%. Besides, the outcome in [17], in assay [18], in assay [19] and in assay [20] was inactive. The red/green cell ratio (normalised) in [2] was 1.04 (inactive). The normalised cell number amounted to 1.08 in assay [2] (setting [25]) and 1.12 in assay [2] (setting [26]). Besides, the activity remaining in [21] was 97.1% (inactive). For the same molecule, the fold change in [22] (stronger effect = lower value) was 0.86 (inactive) and 0.872 (inactive); in [22] (measured here: relative caspase fold change +Dox/-Dox) it was 1.26 and 3.36. Moreover, the cell count in assay [22] (measured here: total cells with miR-34 induction, stronger effect = lower value) is 9250 and 11500; in assay [22] (measured here: total cells without miR-34 induction), 10800 and 13200. Moreover, the remaining NAD in assay [23] is 10 nM (inactive). Further, the luciferase signal in assay [24] is 48 AU (inactive).
